CYP2C9 inhib = blockers of cytochrome P450 2C9 activity – biochemical, luminescence, ADME assay, primary screen | P11712 | CYP2C9 Supersomes, luciferin-H conversion | inhibition, % at 5 µM | actives 20% (n = 96,000);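 active = blocking of liver enzyme CYP2C9 beyond about 50% at 5 µM, limit read from the data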
Pyk2 oligo antag = antagonists of Pyk2 self-association, primary screen, Q293 cells, FERM NanoBiT luminescence, HTS; Protein-tyrosine kinase 2-beta (Homo sapiens), Q14289; z-score (the deposit names both 25 µM and 10 µM); hits give low values; actives 0.83% (n = 99,000);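 active = Z-score of -3 or lower, scaled per plate to the spread of control and sample wells; inactive = z-score above -3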;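 note: negative z-score means lost luminescence so less FERM oligomerization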
CYP2C9 activ = human CYP2C9 activators, primary screen, biochemical, luminescence | actives 1.4% (n = 96,000) | activation factor at 5 µM | AID 1024, 2008 | recombinant CYP2C9, luciferin-H conversion; hits give high values; factor 1 = untreated enzyme, 0 = blocked;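 active = activation factor of 2 or more for CYP2C9 at a 5 µM dose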;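 note: 0 = sulfaphenazole-blocked wells and 1 = vehicle-only wells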
CYP2C19 inh = blockers of cytochrome P450 2C19 activity – biochemical, luminescence, ADME assay, primary screen. AID 778, 2007. P33261. inhibition, % at 5 µM. actives 21% (n = 96,000). CYP2C19 Supersomes, luciferin-H EGE luminescence, 30 min;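 active = CYP2C19 inhibition above a set limit at 5 µM in the primary screen, cut at about 50% in these data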;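 note: plate controls were negative control wells for no effect and 2.5 mM tranylcypromine positive control for full effect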
CYP2C19 activ = human CYP2C19 activators, primary screen, biochemical, luminescence | AID 1025, 2008 | recombinant CYP2C19, luciferin-H EGE luminescence; hits give high values; 0 = fully inhibited enzyme, 1 = untreated enzyme | 96,000 tested, under 10 active | activation factor at 5 µM;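 active = activation factor of at least 2 at 5 µM in the primary screen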;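 note: 0 = wells with 2.5 mM tranylcypromine and 1 = vehicle-only wells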
An asterisk follows results filed as active; . = no result given. The list is not random: actives were taken first. Their share in the collection is about 28%.

SMILES	CYP2C9 inhib	Pyk2 oligo antag	CYP2C9 activ	CYP2C19 inh	CYP2C19 activ
CCOC(=O)Cn1c(CN(Cc2ccccc2)Cc2ccccc2)nc2c1c(=O)n(C)c(=O)n2C	99*	-1.2	0	83*	0.2
CCc1ccccc1N(C(=O)c1cccs1)C1C=CS(=O)(=O)C1 (stereo not drawn)	14	-0.73	0.9	71*	0.3
COc1ccc(CC(=O)N2CC(=O)N(CCc3ccccc3)C(=O)C2)cc1	0	0.16	1	26	0.7
Cc1cccc(NC(=O)c2ccccc2C(=O)O)c1	-22	-0.77	1.2	-14	1.1
COc1ccccc1C1CN=NC12CCCc1ccccc1C2=O (stereo not drawn)	51*	-0.34	0.5	71*	0.3
c1ccc(C2Nc3ccccc3-c3nc4ccccc4n32)nc1 (stereo not drawn)	.	-1.6	.	.	.
O=C(Nc1nc(COc2ccccc2)cs1)C12CC3CC(CC(C3)C1)C2	96*	-0.99	0	56*	0.4
CCc1cc2c(=O)n(-c3ccccc3)c(=S)[nH]c2s1	8	-0.12	0.9	1	1
CC/C(=N\NC(=O)c1csc(C)c1C)c1cccs1	14	0.32	0.9	75*	0.3
CCCCCCn1c(=O)c(F)cn(Cc2ccc(OC)c([N+](=O)[O-])c2)c1=O	60*	-0.39	0.4	30	0.7
CCCCCc1nnc(NC(=O)Cc2cccs2)s1	49	0.22	0.5	32	0.7
CN1CCN(CCCNC(=O)c2ccc3c(c2)N(Cc2ccccc2)CCS3)CC1	0	.	1	-8	1.1
CC(=O)NCCC(Cc1ccccc1)c1ccco1 (stereo not drawn)	.	0.41	.	.	.
Cc1cc(NC(=O)CSc2nc3ccccc3c(=O)n2CCCC(=O)NCc2ccco2)n[nH]1	71*	-0.05	0.3	84*	0.2
O=C(NC1CCCCC1)C(c1ccc(O)cc1)N(CC1CCCO1)C(=O)C1COc2ccccc2O1 (stereo not drawn)	69*	-0.65	0.3	70*	0.3
CC(C)C(C(=O)NCc1ccco1)N(C(=O)CNS(=O)(=O)c1ccccc1)C1CCCC1 (stereo not drawn)	-19	1.5	1.2	7	0.9
CCN(CC)CCCC(C)NC1=NCCCCC1 (stereo not drawn)	0	1.3	1	4	1
O=C(C1=C(O)C(=O)N(Cc2ccco2)C1c1ccccc1)c1cccs1 (stereo not drawn)	44	0.5	0.6	21	0.8
Cc1ccc2c(CC(=O)OC(C)C(=O)NCc3ccc4c(c3)OCO4)coc2c1 (stereo not drawn)	94*	1.2	0.1	53*	0.5
O=C(COc1ccccc1)Nc1ccccc1N1CCCCC1	78*	-1.4	0.2	66*	0.3
COC(C(=O)Nc1ccc(S(=O)(=O)N2CCCCC2)cc1)c1ccccc1 (stereo not drawn)	80*	-0.1	0.2	46	0.5
c1ccc2c(c1)nc(-c1ccncc1)n1nnnc21	.	-0.03	.	.	.
O=C(Nc1ccc(-c2nc3ncccc3o2)cc1)c1ccco1	16	0.23	0.8	0	1
Cc1occc1-c1nnc(SCC(=O)c2ccc(Cl)cc2)n1C	48	0.68	0.5	85*	0.1
CCNC(=O)c1ccccc1-c1nc(-c2ccccc2Cl)no1	76*	-0.11	0.2	15	0.8
SMILES	CYP2C9 inhib	Pyk2 oligo antag	CYP2C9 activ	CYP2C19 inh	CYP2C19 activ
O=c1c(O)c(-c2ccc3c(c2)OCO3)oc2ccccc12	15	-1.6	0.8	0	1
Cn1c(SCc2ccc3c(c2)OCO3)nnc1-c1ccccc1	50	-0.54	0.5	98*	0
COc1ccc(-c2nc(CSCC(=O)N3CCN(c4cccc(C)c4)C(C)C3)c(C)o2)cc1OC (stereo not drawn)	37	.	0.6	73*	0.3
CCOc1ccc(NC(=O)c2ccccc2NC(=O)CN(C)CC(=O)Nc2ccc(C)cc2)cc1	97*	-2.8	0	94*	0.1
Cc1nc2ncnn2c(C)c1CCC(=O)N1CC(C)CC(C)C1 (stereo not drawn)	-6	0.37	1.1	5	0.9
O=C1CC(C(=O)Nc2ccccc2)C2(CCCC2)O1 (stereo not drawn)	3	0.71	1	46	0.5
Cc1cccc(N2CCN(C(=O)c3cc4c(=O)n(C)c5ccccc5c4n3C)CC2)c1C	-14	.	1.1	-8	1.1
C=CCn1c(Cc2cccs2)nnc1SCC(=O)c1cccc(Br)c1	34	0.31	0.7	62*	0.4
COc1ccc(C(C)C)cc1S(=O)(=O)NCc1ccccn1	52*	0.66	0.5	65*	0.3

Compound activity from PubChem.
